Results on 32 compounds are retold here after PubChem BioAssay (Tox21).

Each structure is given as a SMILES string. Where “and” joins values, the source holds several entries; their conditions need not be identical. Equal values may be shown once. Records with an inconclusive call do not appear. Where a call stands in place of a potency, no number is given. Some compounds were tested as several samples or in several runs, with calls that do not always agree. Calls of active or inactive are those of the source. Calls follow the shape of the full dose curve.

Acetylcholinesterase (Homo sapiens), sequence (P22303 whole entry, looked up): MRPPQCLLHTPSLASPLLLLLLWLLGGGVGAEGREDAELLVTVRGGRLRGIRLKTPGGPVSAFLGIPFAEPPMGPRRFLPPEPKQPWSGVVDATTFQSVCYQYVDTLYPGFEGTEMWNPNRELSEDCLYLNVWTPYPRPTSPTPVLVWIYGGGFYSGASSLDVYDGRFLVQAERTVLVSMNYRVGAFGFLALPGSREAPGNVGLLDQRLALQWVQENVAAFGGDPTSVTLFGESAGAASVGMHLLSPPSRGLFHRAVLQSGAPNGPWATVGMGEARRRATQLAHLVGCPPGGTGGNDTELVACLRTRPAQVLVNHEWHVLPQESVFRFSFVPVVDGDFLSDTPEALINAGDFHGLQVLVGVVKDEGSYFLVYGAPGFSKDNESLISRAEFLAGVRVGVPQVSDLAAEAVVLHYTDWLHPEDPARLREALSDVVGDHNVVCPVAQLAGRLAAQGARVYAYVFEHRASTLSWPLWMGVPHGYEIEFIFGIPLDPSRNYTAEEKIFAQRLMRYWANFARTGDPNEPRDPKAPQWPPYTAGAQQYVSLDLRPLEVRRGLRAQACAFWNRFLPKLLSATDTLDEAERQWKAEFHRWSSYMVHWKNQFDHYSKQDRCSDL

One test has as its target Acetylcholinesterase (Homo sapiens) (UniProt P22303). Kind of test: Acetylcholinesterase (AChE) small molecule antagonists: colormetric cell-based qHTS assay (AID 1347395). Also: nearly all actives have a fitted effect of over 30% in size. Also: potency is read from the fitted curve at half-maximal effect. The settings on record: SH-SY5Y cells AChE activity, colorimetric (Ellman); series mostly up to 115 µM; activity, negative = inhibition: at the top concentration. The gist of the method: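 SH-SY5Y cells, plated overnight at 37 C, were exposed to compounds for 30 min at 37 C and 5% CO2. Acetylthiocholine plus DTNB was then added, and thiocholine from endogenous AChE was quantified colorimetrically after 90 min at 37 C.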
(In general: In qHTS, concentration-response curves come from the screen itself.)
For `Cc1ccc(N)cc1N`, the “activity, negative = inhibition” value is -8.44% (inactive). As for `CC(C)C#N`, the Potency result is “inactive”. Consider `CCN(CC)c1ccccc1`, for which the Potency result is “inactive”.

Regarding `CC(Oc1ccc(Cl)cc1Cl)C(=O)O` (centres undefined), the Potency entry was “inactive”. The same measure, in the same setting: with `O=S(=O)(c1ccc(O)cc1)c1ccc(O)cc1` the entry was “inactive”; with `O=c1ccc(=O)[nH][nH]1`, “inactive”. In the case of `c1ccc2c(c1)oc1ccccc12`, the Potency result was “inactive”. For `O=[N+]([O-])c1ccccc1`, the Potency result is “inactive”. For `C#CCN(C)[C@H](C)Cc1ccccc1`, the Potency result is “inactive”. Regarding `Clc1ccccc1Cl`, the Potency entry is “inactive”. Turning to `CC1OC(C)OC(C)O1` (centres undefined), the Potency entry was “inactive”. Turning to `CC(=O)C=C(C)C`, the Potency entry is “inactive”. As to `Nc1ccc(Br)cc1`, the Potency result was “inactive”.

`Oc1ccccc1Cl`: the Potency result was “inactive”.

For `C[C@]12CC[C@H]3[C@@H](CC[C@@]45O[C@@H]4C(O)=C(C#N)C[C@]35C)[C@@H]1CC[C@@H]2O`, the Potency entry was “inactive”. With `CCCCN(CC)C(=O)SCCC`, the Potency entry is “inactive”. With `O=C(O)c1ccccn1`, the Potency result was “inactive”. Regarding `CC(C)(C)OOC(C)(C)C`, the Potency result was “inactive”. Same read-out and setting: the value for `C=C(C)CCl` was “inactive”.

For the compound `BrCCBr`, the Potency result was “inactive”. Turning to `O=C1CCCN1`, the Potency result was “inactive”.

Regarding `c1ccc(-c2ccccc2)cc1`, the Potency result was “inactive”. As for `O=NN1CCCCCCC1`, the Potency result is “inactive”.

Take `NCCc1ccc(O)cc1`: the Potency is 62.8 µM (active) and inactive. `CCOP(=S)(OCC)Oc1cnc2ccccc2n1`: the Potency result was “inactive and 35.6 µM (active)”. On to `O=[N+]([O-])c1ccc([As](=O)(O)O)cc1`, for which the “activity, negative = inhibition” value was 2.84% (inactive). Consider `Clc1ccc(Cl)cc1`, for which the Potency entry was “inactive”.

The next test has the same target. As to the kind of experiment: Acetylcholinesterase (AChE) small molecule antagonists: enzyme-based qHTS assay (AID 1347397). Also: nearly all actives have a fitted effect of over 55% in size. To be noted: Potency: AChE enzyme activity inhibition; series mostly up to 115 µM; activity change, negative = inhibition: at the top concentration. The gist of the method: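 First, recombinant human AChE (50 mU/mL as dispensed) received test compound or DMSO. Second, plates stood 30 min at room temperature. Third, DTNB and acetylthiocholine were added, followed by 10 min at room temperature and colorimetric detection.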
`Cc1ccc(N)cc1N`: the Potency entry is “inactive”. As to `CC(C)C#N`, the Potency entry is “inactive”.

For `CCN(CC)c1ccccc1`, the Potency result was “inactive”. In the case of `CC(Oc1ccc(Cl)cc1Cl)C(=O)O` (centres undefined), the Potency entry was “inactive”. Still for that read-out and setting: the value for `O=S(=O)(c1ccc(O)cc1)c1ccc(O)cc1` was “inactive”; that for `O=c1ccc(=O)[nH][nH]1` was “inactive”. Consider `c1ccc2c(c1)oc1ccccc12`, for which the Potency entry was “inactive”. As to `Nc1ccccc1C(=O)O`, the Potency entry is “inactive”. On the same count and under the same terms, with `O=[N+]([O-])c1ccccc1` the entry was “inactive”. Consider `C#CCN(C)[C@H](C)Cc1ccccc1`, for which the Potency entry was “inactive”. As for `Clc1ccccc1Cl`, the Potency entry is “inactive”. As to `CC1OC(C)OC(C)O1` (centres undefined), the Potency entry is “inactive”. As to `CCOC(=O)c1ccccc1C(=O)OCC`, the Potency entry is “inactive”. For `CC(=O)C=C(C)C`, the Potency entry is “inactive”. The same measure, in the same setting: with `Nc1ccc(Br)cc1` the entry was “inactive”; with `O=C(NC(=O)c1c(F)cccc1F)Nc1cc(Cl)c(OC(F)(F)C(F)C(F)(F)F)cc1Cl` (centres undefined), “inactive”.

Consider `Oc1ccccc1Cl`, for which the Potency result is “inactive”.

Turning to `C[C@]12CC[C@H]3[C@@H](CC[C@@]45O[C@@H]4C(O)=C(C#N)C[C@]35C)[C@@H]1CC[C@@H]2O`, the Potency result was “inactive”. The same measure, in the same setting: the value for `CCCCN(CC)C(=O)SCCC` was “inactive”; that for `CC(C)=C[C@@H]1[C@@H](C(=O)OCc2coc(Cc3ccccc3)c2)C1(C)C` was “inactive”; that for `O=C(O)c1ccccn1` was “inactive”. Consider `CC(C)(C)OOC(C)(C)C`, for which the Potency result was “inactive”.

Consider `C=C(C)CCl`, for which the Potency entry was “inactive”. On to `O=c1n(Cl)c(=O)n(Cl)c(=O)n1Cl`, for which the Potency result was “inactive”. Same read-out and setting: with `BrCCBr` the entry was “inactive”. As to `O=C1CCCN1`, the Potency entry is “inactive”.

Turning to `c1ccc(-c2ccccc2)cc1`, the Potency entry is “inactive”.

As for `O=NN1CCCCCCC1`, the Potency result was “inactive”. Take `NCCc1ccc(O)cc1`: the Potency result was “inactive”.

With `CCOP(=S)(OCC)Oc1cnc2ccccc2n1`, the “activity change, negative = inhibition” value was -0.139% (inactive).

As to `O=[N+]([O-])c1ccc([As](=O)(O)O)cc1`, the Potency entry was “inactive”. As for `Clc1ccc(Cl)cc1`, the Potency result is “inactive”.
